# Results: PubChem BioAssay (NCATS)
# Results filed as inconclusive are left out. Where a call stands in place of a potency, no number is given. The source made the active and inactive calls. The call rests on the fitted dose curve; in most records, active means well fitted inhibition curve with a large enough effect; inconclusive means small, poorly fitted or top-dose-only effect; inactive means no such curve, though single readings can be large or run the other way.
# Assay: Primary qHTS for inhibitors of nuclear receptor binding SET domain protein 2 (NSD2) in an RCH-ACV wild type WT cells (2C) (AID 1645877); further: nearly all actives have a fitted effect of over 70% in size
# Conditions: RCH-ACV (leukaemia line) NSD2 WT (2C) viability, CellTiter-Glo, 72 h; series mostly up to 44.9 µM
# Potency means the concentration at half of the fitted maximal effect.
row,SMILES,Potency
1,CCOC(CN1CCN(CC(C)C(=O)c2ccccc2)CC1)c1ccccc1 (stereo not given),14.5 µM (active)
2,NC(=O)NNc1ccccc1,inactive
3,NCCNCCNCCN,inactive
4,O=C1NC(=O)[C@@]2(CCOc3ccc(F)cc32)N1,inactive
5,OC[C@H]1O[C@@H](O[C@@H]2[C@@H](CO)O[C@](O)(CO)[C@H]2O)[C@H](O)[C@@H](O)[C@H]1O,inactive
6,O=c1cc[nH]c(=S)[nH]1,inactive
7,Nc1cc(=O)[nH]c(N)n1,inactive
8,CC(C)(C)NCC(O)COc1ccc(NC(=O)NC2CCCCC2)cc1 (stereo not given),inactive
9,NC1[C@H]2CN(c3nc4c(cc3F)c(=O)c(C(=O)O)cn4-c3ccc(F)cc3F)C[C@@H]12 (stereo not given in full),5.31 µM (active)
10,Nc1ccc(S(=O)(=O)Nc2nccs2)cc1,inactive
11,CC1=C(C/C=C(\C)CCC[C@H](C)CCC[C@H](C)CCCC(C)C)C(=O)c2ccccc2C1=O,inactive
12,CC1CC(OC(=O)C(O)c2ccccc2)CC(C)(C)N1C (stereo not given),inactive
13,O=C(CCCN1CCN(c2ccccn2)CC1)c1ccc(F)cc1,inactive
14,N[C@@H](CSCCCO)C(=O)O,inactive
15,CCC(=O)Nc1ccc(O)cc1,inactive
